Assay: EMT-state selective cytotoxicity in co-culture – imaging, PC-3E GFP, TEM4-18 mCherry, primary screen (AID 1345086);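 also: cells exposed to compound for 72 h before imaging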
Settings: PC-3E GFP / TEM4-18 mCherry co-culture, imaging cell counts; measured here: epithelial PC-3E GFP cell survival; at 1 µM

| Compound | normalised cell number |
| --- | --- |
| O=C(O)c1cc(=O)c2cccc(O)c2[nH]1 | 0.88 |
| COc1c2ccoc2nc2c(OC)c(OCC(O)C(C)(C)O)ccc12 (centres undefined) | 1 |
| CC(C)=CCc1c2c(c3occ(-c4ccc(O)c(O)c4)c(=O)c3c1O)C=CC(C)(C)O2 | 1.03 |
| O=c1c(O)c(-c2ccccc2)oc2cc(O)ccc12 | 0.98 |
| C=C[C@@](C)(O)CCC1C(=C)C[C@H](O)C2C(C)(C)CCCC12C (some centres undefined) | 1.07 |
| CC(C(=O)O)[C@H]1CCC2C3CC=C4C[C@@H](O)CC[C@]4(C)C3CC[C@@]21C (some centres undefined) | 1.12 |
| CC1(C)C=Cc2cc3ccc(=O)oc3cc2O1 | 1.07 |
| CC(=O)c1c(O)c(C)c(O)c2c1OC1=CC(=O)C(C(C)=O)C(=O)C12C (centres undefined) | 1.06 |
| O=C(O)c1cc2ccccc2[nH]1 | 0.91 |
| O=C1C=CC(=C(c2ccc(O)cc2)c2ccc(O)cc2)C=C1 | 1.03 |
| COc1c(OC)c2occc2c2oc(=O)ccc12 | 1.12 |
| CON | 1.15 |
| CCOC(=O)[C@H](CCc1ccccc1)N[C@H](C)C(=O)N1C2CCCCC2C[C@H]1C(=O)O (some centres undefined) | 1.03 |
| O=C(/C=C/c1ccccc1)c1ccc(O[C@@H]2O[C@H](CO)[C@@H](O)[C@H](O)[C@H]2O)cc1O | 0.9 |
| COc1cc(OC)c2ccc(=O)oc2c1 | 0.96 |
| Oc1cc(O)c2c(c1)O[C@H](c1cc(O)c(O)c(O)c1)[C@H](O)C2 | 0.76 |

| Compound | normalised cell number |
| --- | --- |
| Cc1ccc2c(c1)CC[C@H]1CC(=O)CC[C@]21C | 1.12 |
| CC(=O)N[C@@H]1[C@@H](O)[C@H](O)[C@@H](CO)O[C@H]1O | 1 |
| CC(=O)O[C@@H]1CC[C@@]2(C)C(C[C@@H](OC(C)=O)[C@@]3(C)C4=CC(=O)O[C@@H](c5ccoc5)[C@]4(C)CCC23)C1(C)C (some centres undefined) | 1.08 |
| C[C@]12CCC3c4ccc(OS(=O)(=O)O)cc4CCC3C1CC[C@H]2O (some centres undefined) | 1.3 |
| NC1(C(=O)O)CCCC1 | 1.24 |
| NC1=NCCN1CC(=O)O | 1.1 |
| NC(Cn1ccc(=O)c(O)c1)C(=O)O (centres undefined) | 0.94 |
| CC1=CCc2c(cc3oc(C)cc(=O)c3c2O)OC1 | 1.02 |
| COC(=O)c1c(C)cc(O)cc1O | 0.91 |
| COC1=CC(=O)C=C(OC)C1=O | 0.92 |
| COc1cc(C)c2c(=O)cc(-c3ccccc3)oc2c1 | 1.28 |
| N#Cc1ccc2c(c1)N(CCCN1CCC(O)CC1)c1ccccc1S2 | 0.87 |
| C=NC(C(=O)NC1C(=O)N2C1SC(C)(C)C2C(=O)O)c1ccccc1 (centres undefined) | 0.88 |
| O=C1c2ccc(O)c(O)c2C(=O)c2c(O)ccc(O)c21 | 0.82 |
| COc1c2ccoc2c(OC)c2oc(=O)ccc12 | 1.03 |
| O=c1[nH]c2cc(Cl)c(Cl)cc2[nH]c1=O | 0.94 |

Same assay, conditions: PC-3E GFP / TEM4-18 mCherry co-culture, imaging cell counts; measured here: mesenchymal TEM4-18 mCherry cell survival; at 1 µM

| Compound | normalised cell number |
| --- | --- |
| O=C(O)c1cc(=O)c2cccc(O)c2[nH]1 | 1.13 |
| COc1c2ccoc2nc2c(OC)c(OCC(O)C(C)(C)O)ccc12 (centres undefined) | 0.92 |
| CC(C)=CCc1c2c(c3occ(-c4ccc(O)c(O)c4)c(=O)c3c1O)C=CC(C)(C)O2 | 0.78 |
| O=c1c(O)c(-c2ccccc2)oc2cc(O)ccc12 | 0.88 |
| C=C[C@@](C)(O)CCC1C(=C)C[C@H](O)C2C(C)(C)CCCC12C (some centres undefined) | 0.93 |
| CC(C(=O)O)[C@H]1CCC2C3CC=C4C[C@@H](O)CC[C@]4(C)C3CC[C@@]21C (some centres undefined) | 1.02 |
| CC1(C)C=Cc2cc3ccc(=O)oc3cc2O1 | 1.05 |
| CC(=O)c1c(O)c(C)c(O)c2c1OC1=CC(=O)C(C(C)=O)C(=O)C12C (centres undefined) | 0.94 |
| O=C(O)c1cc2ccccc2[nH]1 | 0.95 |
| O=C1C=CC(=C(c2ccc(O)cc2)c2ccc(O)cc2)C=C1 | 0.82 |
| COc1c(OC)c2occc2c2oc(=O)ccc12 | 1.08 |
| CON | 1.18 |
| CCOC(=O)[C@H](CCc1ccccc1)N[C@H](C)C(=O)N1C2CCCCC2C[C@H]1C(=O)O (some centres undefined) | 0.93 |
| O=C(/C=C/c1ccccc1)c1ccc(O[C@@H]2O[C@H](CO)[C@@H](O)[C@H](O)[C@H]2O)cc1O | 0.9 |
| COc1cc(OC)c2ccc(=O)oc2c1 | 1.05 |
| Oc1cc(O)c2c(c1)O[C@H](c1cc(O)c(O)c(O)c1)[C@H](O)C2 | 0.85 |

| Compound | normalised cell number |
| --- | --- |
| Cc1ccc2c(c1)CC[C@H]1CC(=O)CC[C@]21C | 1.14 |
| CC(=O)N[C@@H]1[C@@H](O)[C@H](O)[C@@H](CO)O[C@H]1O | 0.98 |
| CC(=O)O[C@@H]1CC[C@@]2(C)C(C[C@@H](OC(C)=O)[C@@]3(C)C4=CC(=O)O[C@@H](c5ccoc5)[C@]4(C)CCC23)C1(C)C (some centres undefined) | 1.06 |
| C[C@]12CCC3c4ccc(OS(=O)(=O)O)cc4CCC3C1CC[C@H]2O (some centres undefined) | 1.13 |
| NC1(C(=O)O)CCCC1 | 1.06 |
| NC1=NCCN1CC(=O)O | 1.01 |
| NC(Cn1ccc(=O)c(O)c1)C(=O)O (centres undefined) | 1.04 |
| CC1=CCc2c(cc3oc(C)cc(=O)c3c2O)OC1 | 1.12 |
| COC(=O)c1c(C)cc(O)cc1O | 0.97 |
| COC1=CC(=O)C=C(OC)C1=O | 0.84 |
| COc1cc(C)c2c(=O)cc(-c3ccccc3)oc2c1 | 1.09 |
| N#Cc1ccc2c(c1)N(CCCN1CCC(O)CC1)c1ccccc1S2 | 0.92 |
| C=NC(C(=O)NC1C(=O)N2C1SC(C)(C)C2C(=O)O)c1ccccc1 (centres undefined) | 0.99 |
| O=C1c2ccc(O)c(O)c2C(=O)c2c(O)ccc(O)c21 | 0.92 |
| COc1c2ccoc2c(OC)c2oc(=O)ccc12 | 1.09 |
| O=c1[nH]c2cc(Cl)c(Cl)cc2[nH]c1=O | 1.02 |

From PubChem BioAssay
